Common to all, as to conditions: mRNA level, 48 h; actives raise or lower the signal
Read-out in assay [1]: Cytochrome P450 (CYP2B6), CYP2B6 (gene 1555)
As to the kind of experiment: LTEA_HepaRG_CYP2B6: Life Technologies and Expression Analysis (LTEA) Assay for Cytochrome P450 (CYP2B6) using HepaRG (AID 2283481). The essentials:
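HepaRG cells plated 48 h, switched to serum-free induction medium, then dosed 48 h (8 points, half-log from 100 uM, 0.5% DMSO). RNA isolated; CYP2B6 expression measured by qRT-PCR; gain or loss fitted relative to DMSO.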

Read-out in assay [2]: Cytochrome P450 2C19 (Homo sapiens) (UniProt P33261)
In words: LTEA_HepaRG_CYP2C19: Life Technologies and Expression Analysis (LTEA) Assay for CYP2C19 using HepaRG (AID 2283482). The essentials: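 Transcript levels of CYP2C19 were quantified by qRT-PCR after HepaRG cells were treated for 48 hours with test chemicals up to 100 uM (eight half-log concentrations, 0.5% DMSO vehicle). Gain or loss of signal was fitted relative to DMSO.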

Read-out in the next assay: CYP2C8 (gene 1558)
In words: LTEA_HepaRG_CYP2C8: Life Technologies and Expression Analysis (LTEA) Assay for CYP2C8 using HepaRG (AID 2283483). In outline: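 Differentiated HepaRG cells in serum-free induction medium exposed 48 h in duplicate to 8 half-log concentrations from 100 uM in 0.5% DMSO. CYP2C8 mRNA by qRT-PCR normalized to ACTB, GAPDH, POLR2A; bidirectional fit versus DMSO.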

Read-out in the next assay: CYP2C9 (gene 1559)
In words: LTEA_HepaRG_CYP2C9: Life Technologies and Expression Analysis (LTEA) Assay for CYP2C9 using HepaRG (AID 2283484). In outline:
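Differentiated human HepaRG cells in serum-free induction medium were exposed 48 h to chemicals in 8-point half-log series from 100 uM (0.5% DMSO), in duplicate. CYP2C9 mRNA was measured by qRT-PCR, normalized to ACTB/GAPDH/POLR2A, with bidirectional fitting versus DMSO.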

Read-out in assay [3]: DNA damage-inducible transcript 3 (DDIT3), DDIT3 (gene 1649)
In words: LTEA_HepaRG_DDIT3: Life Technologies and Expression Analysis (LTEA) Assay for DNA damage-inducible transcript 3 (DDIT3) using HepaRG (AID 2283488). The essentials: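 HepaRG cells, 48 h after plating, exposed 48 h in serum-free induction medium to 8 half-log concentrations up to 100 uM in 0.5% DMSO, in duplicate. DDIT3 mRNA measured by TaqMan qRT-PCR, normalized to ACTB, GAPDH and POLR2A. Fitted bidirectionally against DMSO.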

Read-out in assay [4]: Pro-epidermal growth factor (Homo sapiens) (UniProt P01133)
In words: LTEA_HepaRG_EGF: Life Technologies and Expression Analysis (LTEA) Assay for Epidermal growth factor (EGF) using HepaRG (AID 2283489). In outline: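 HepaRG, 48 h dosing, 100 uM top, half-log x8, 0.5% DMSO. Readout: TaqMan qRT-PCR (Fluidigm array), housekeeping-normalized. Gain or loss of signal fit vs DMSO.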

Read-out in assay [5]: Early growth response protein 1 (EGR1) transcription factor, EGR1 (gene 1958)
In words: LTEA_HepaRG_EGR1: Life Technologies and Expression Analysis (LTEA) Assay for Early growth response protein 1 (EGR1) transcription factor using HepaRG (AID 2283490). In outline:
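Differentiated HepaRG cells in serum-free induction medium exposed 48 hours, duplicate, to 8 half-log concentrations up to 100 uM in 0.5% DMSO. EGR1 mRNA measured by TaqMan qRT-PCR, normalized to ACTB, GAPDH, POLR2A; bidirectional fit versus DMSO.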

Read-out in assay [6]: Ezrin (EZR), EZR (gene 7430)
In words: LTEA_HepaRG_EZR: Life Technologies and Expression Analysis (LTEA) Assay for Ezrin (EZR) using HepaRG (AID 2283491). In outline: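 EZR transcript levels came from Fluidigm qRT-PCR and were normalized to three housekeeping genes after 48 h chemical exposure of HepaRG cells. Dosing used an 8-point half-log series with a 100 uM top concentration in 0.5% DMSO, tested in duplicate; both directions were fitted versus vehicle.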

Read-out in assay [7]: Cytochrome P450 3A7 (Homo sapiens) (UniProt P24462)
As to the kind of experiment: LTEA_HepaRG_CYP3A7: Life Technologies and Expression Analysis (LTEA) Assay for CYP3A7 using HepaRG (AID 2283492). In outline: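 Human HepaRG liver cells, 48 h post-plating, switched to serum-free induction medium and exposed in duplicate for 48 h. Dosing: 100 uM top, half-log dilutions, 8 points, 0.5% DMSO vehicle. Read-out: CYP3A7 mRNA, gain or loss fitted against DMSO baseline.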

Read-out in another assay: CYP3A5 (gene 1577)
As to the kind of experiment: LTEA_HepaRG_CYP3A5: Life Technologies and Expression Analysis (LTEA) Assay for CYP3A5 using HepaRG (AID 2283493). The essentials: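 HepaRG cells, plated 48 h then in serum-free induction medium, dosed in duplicate for 48 h with eight half-log concentrations up to 100 uM in 0.5% DMSO. Gene mRNA by Fluidigm TaqMan qRT-PCR, normalized to ACTB, GAPDH, POLR2A.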

Read-out in assay [8]: Fatty Acid-Binding Protein 1 (FABP1), FABP1 (gene 2168)
As to the kind of experiment: LTEA_HepaRG_FABP1: Life Technologies and Expression Analysis (LTEA) Assay for Fatty Acid-Binding Protein 1 (FABP1) using HepaRG (AID 2283494). In outline:
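Differentiated human HepaRG cells exposed 48 h in serum-free induction medium to eight half-log concentrations up to 100 uM (0.5% DMSO), duplicate. FABP1 mRNA by qRT-PCR, normalised to ACTB, GAPDH, POLR2A; bidirectional fitting against DMSO.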

Read-out in assay [9]: Cytochrome P450 4A22 (Homo sapiens) (UniProt Q5TCH4)
In words: LTEA_HepaRG_CYP4A22: Life Technologies and Expression Analysis (LTEA) Assay for Cytochrome P450 4A22 (CYP4A22) using HepaRG (AID 2283495). In outline:
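Readout is CYP4A22 transcript induction or loss, quantified by qRT-PCR and normalized to ACTB, GAPDH and POLR2A. Human HepaRG cells receive test chemicals for 48 h at eight half-log concentrations from 100 uM in 0.5% DMSO.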

Read-out in assay [10]: Cytochrome P450 7A1 (Homo sapiens) (UniProt P22680)
In words: LTEA_HepaRG_CYP7A1: Life Technologies and Expression Analysis (LTEA) Assay for Cytochrome P450 7A1 (CYP7A1) using HepaRG (AID 2283496). In outline:
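HepaRG cells plated 48 h, then switched to serum-free induction medium and exposed in duplicate for 48 h to 8-point half-log series from 100 uM in 0.5% DMSO. CYP7A1 mRNA by qRT-PCR (TaqMan), normalized to ACTB/GAPDH/POLR2A; bidirectional fit versus DMSO.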

Read-out in assay [11]: Glutathione S-Transferase (GSTA2), GSTA2 (gene 2939)
In words: LTEA_HepaRG_GSTA2: Life Technologies and Expression Analysis (LTEA) Assay for Glutathione S-Transferase (GSTA2) using HepaRG (AID 2283497). The essentials: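 Differentiated human HepaRG cells were exposed in duplicate for 48 h in serum-free induction medium, 8 points from 100 uM top in half-log steps, 0.5% DMSO. GSTA2 mRNA was measured by TaqMan qRT-PCR, normalized to ACTB, GAPDH and POLR2A; bidirectional fit versus DMSO.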

Read-out in assay [12]: Glutamate-cysteine ligase catalytic (GCLC), GCLC (gene 2729)
In words: LTEA_HepaRG_GCLC: Life Technologies and Expression Analysis (LTEA) Assay for Glutamate-cysteine ligase catalytic (GCLC) using HepaRG (AID 2283498). The essentials:
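Differentiated HepaRG cells exposed 48 h in serum-free induction medium, eight-point half-log series topping at 100 uM in 0.5% DMSO, duplicates. GCLC mRNA by qRT-PCR normalized to ACTB, GAPDH and POLR2A, fitted bidirectionally versus DMSO.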

Read-out in assay [13]: growth arrest and DNA damage 45 (GADD45G), GADD45G (gene 10912)
As to the kind of experiment: LTEA_HepaRG_GADD45G: Life Technologies and Expression Analysis (LTEA) Assay for growth arrest and DNA damage 45 (GADD45G) using HepaRG (AID 2283499). In outline: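 Gain or loss of GADD45G mRNA, quantified by TaqMan qRT-PCR against three housekeeping genes, is fitted in both directions relative to 0.5% DMSO. Human HepaRG cultures receive test chemical for 48 h at up to 100 uM.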

Read-out in assay [14]: Glutamate-cysteine ligase regulatory (GCLM), GCLM (gene 2730)
In words: LTEA_HepaRG_GCLM: Life Technologies and Expression Analysis (LTEA) Assay for Glutamate-cysteine ligase regulatory (GCLM) using HepaRG (AID 2283500). In outline:
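Differentiated HepaRG cells exposed 48 h in serum-free induction medium to eight half-log concentrations up to 100 uM (0.5% DMSO). GCLM mRNA by TaqMan qRT-PCR, normalized to ACTB, GAPDH and POLR2A; bidirectional fit versus DMSO.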

Read-out in another assay: CYP4A11 (gene 1579)
In words: LTEA_HepaRG_CYP4A11: Life Technologies and Expression Analysis (LTEA) Assay for CYP4A11 using HepaRG (AID 2283486). In outline: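 HepaRG, 48 h chem exposure, 8 conc (100 uM top, half-log), 0.5% DMSO vehicle; qRT-PCR readout, housekeeping-gene normalized; bidirectional curve fit vs DMSO baseline.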

Read-out in assay [15]: Cytochrome P450 3A4 (Homo sapiens) (UniProt P08684)
As to the kind of experiment: LTEA_HepaRG_CYP3A4: Life Technologies and Expression Analysis (LTEA) Assay for CYP3A4 using HepaRG (AID 2283487). The essentials: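 Differentiated HepaRG cells, plated 48 h, then dosed 48 h in serum-free induction medium with 0.5% DMSO, 8 half-log concentrations up to 100 uM, duplicate. CYP3A4 mRNA by qRT-PCR, normalized to ACTB/GAPDH/POLR2A; bidirectional fit versus DMSO.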

Read-out in the next assay: CYP2E1 (gene 1571)
As to the kind of experiment: LTEA_HepaRG_CYP2E1: Life Technologies and Expression Analysis (LTEA) Assay for CYP2E1 using HepaRG (AID 2283485). In outline:
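HepaRG cells, plated 48 h, then exposed 48 h in serum-free induction medium to eight half-log concentrations from 100 uM in 0.5% DMSO, duplicate. CYP2E1 mRNA by qRT-PCR, normalized to ACTB/GAPDH/POLR2A; bidirectional fit versus DMSO.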

Molecules are shown by their SMILES. Calls of active or inactive are those of the source. How the source made its calls: active means hit-call score of the fitted dose curve at least 0.9, where 1 is the maximum; inactive means score below 0.9.

Cytochrome P450 3A7 (Homo sapiens), sequence (P24462 whole entry, looked up): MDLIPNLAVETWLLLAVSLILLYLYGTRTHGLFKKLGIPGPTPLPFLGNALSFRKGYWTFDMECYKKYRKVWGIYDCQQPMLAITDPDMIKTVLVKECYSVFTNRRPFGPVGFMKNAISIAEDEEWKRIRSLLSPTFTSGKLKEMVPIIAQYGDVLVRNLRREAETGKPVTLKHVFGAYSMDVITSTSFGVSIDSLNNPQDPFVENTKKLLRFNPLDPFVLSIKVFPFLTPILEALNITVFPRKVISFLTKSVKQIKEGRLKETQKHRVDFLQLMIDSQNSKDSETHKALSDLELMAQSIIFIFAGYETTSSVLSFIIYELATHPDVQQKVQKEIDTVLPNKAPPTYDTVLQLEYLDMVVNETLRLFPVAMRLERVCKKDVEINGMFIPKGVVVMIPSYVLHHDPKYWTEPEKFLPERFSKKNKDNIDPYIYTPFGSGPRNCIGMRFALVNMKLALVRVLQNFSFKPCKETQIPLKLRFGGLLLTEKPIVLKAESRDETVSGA
Cytochrome P450 2C19 (Homo sapiens), sequence (P33261 whole entry, looked up): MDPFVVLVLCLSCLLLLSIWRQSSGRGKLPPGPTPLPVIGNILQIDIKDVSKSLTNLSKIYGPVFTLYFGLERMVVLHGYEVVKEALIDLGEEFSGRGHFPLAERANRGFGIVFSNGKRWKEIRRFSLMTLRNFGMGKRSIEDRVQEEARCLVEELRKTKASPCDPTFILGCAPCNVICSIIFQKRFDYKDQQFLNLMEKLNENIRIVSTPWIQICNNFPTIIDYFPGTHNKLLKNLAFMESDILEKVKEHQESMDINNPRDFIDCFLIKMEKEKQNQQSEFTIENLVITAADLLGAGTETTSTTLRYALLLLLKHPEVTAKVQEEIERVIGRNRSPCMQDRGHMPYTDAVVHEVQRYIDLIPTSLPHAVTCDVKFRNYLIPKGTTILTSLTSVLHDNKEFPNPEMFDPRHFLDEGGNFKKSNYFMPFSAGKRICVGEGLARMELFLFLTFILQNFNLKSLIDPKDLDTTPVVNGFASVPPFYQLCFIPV
Cytochrome P450 3A4 (Homo sapiens), sequence (P08684 whole entry, looked up): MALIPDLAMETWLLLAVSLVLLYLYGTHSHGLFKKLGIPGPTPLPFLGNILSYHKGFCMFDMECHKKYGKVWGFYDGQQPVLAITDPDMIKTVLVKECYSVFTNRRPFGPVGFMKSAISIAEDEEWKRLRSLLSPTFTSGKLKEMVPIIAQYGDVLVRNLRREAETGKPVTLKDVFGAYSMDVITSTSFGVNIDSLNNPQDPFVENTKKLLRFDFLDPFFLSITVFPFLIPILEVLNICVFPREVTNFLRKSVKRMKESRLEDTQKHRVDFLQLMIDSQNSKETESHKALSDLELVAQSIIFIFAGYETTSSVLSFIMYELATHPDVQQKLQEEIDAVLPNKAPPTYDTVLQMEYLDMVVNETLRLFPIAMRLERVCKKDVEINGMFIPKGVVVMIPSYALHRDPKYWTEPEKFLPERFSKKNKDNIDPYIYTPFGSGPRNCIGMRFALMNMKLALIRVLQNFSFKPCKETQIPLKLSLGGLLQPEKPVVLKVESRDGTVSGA

For `O=C(O)c1ccc2c(c1)nc(C(=O)NC1CCN(C3CC3)CC1)n2Cc1cc(-c2ccc(Cl)s2)on1`, the outcome (in assay [1]; in assay [2]; in the assay with CYP2C8 (gene 1558); with CYP2C9 (gene 1559); in assay [3]; in [4]) was inactive. In addition, the compound was called inactive (in [5]; in assay [6]; in assay [7]; with CYP3A5 (gene 1577); in assay [8]; in [9]). The call in assay [10], in [11], in [12], in assay [13] and in assay [14] was inactive.
As for `CCCCCCCCCC`, the call (in assay [1]; in [2]; with CYP2C8 (gene 1558); with CYP2C9 (gene 1559); in the assay with CYP4A11 (gene 1579); in assay [3]) was inactive. The call (in assay [4]; in assay [6]; in assay [7]; with CYP3A5 (gene 1577); in [8]; in assay [9]) was inactive. Further, the compound was classed as inactive in assay [10], in assay [11], in [12], in assay [13] and in assay [14].
Consider `NC(=O)N(O)[C@@H]1COc2cc(OCc3ccccc3)ccc21`, for which the AC50 (as a rule, the midpoint of the concentration-response curve, whichever way the signal moves) in assay [1] is 16.2 µM (active). Also, the compound was called inactive (in assay [2]; with CYP2C8 (gene 1558); in the assay with CYP2C9 (gene 1559); in assay [15]; in assay [3]; in assay [4]). In addition, the compound was called inactive (in [5]; in assay [6]; in assay [7]; with CYP3A5 (gene 1577); in [8]; in [9]). The outcome in assay [10], in assay [11], in [12], in assay [13] and in assay [14] was inactive.
As for `OCCOCCOCCO`, the result (in [1]; in assay [2]; in the assay with CYP2C8 (gene 1558); with CYP2E1 (gene 1571); in the assay with CYP4A11 (gene 1579); in assay [15]) was inactive. For the same compound, the result (in assay [3]; in assay [4]; in assay [6]; in assay [7]; with CYP3A5 (gene 1577); in assay [8]) was inactive. Besides, the compound was called inactive in assay [9], in assay [10], in [11], in [12], in assay [13] and in assay [14].
